# Compound activity from PubChem BioAssay.
# Most compounds without a hit are left out; they make up all but 2.8% or so of the library.
# Pol eta inh-1 – blocks human DNA polymerase eta activity; Q9Y253; recombinant Pol eta, fluorescent DNA replication assay; Potency, µM (top dose mostly 114 µM), for the others: at the top dose activity change, negative = inhibition, most hits filed as inhibitors; 1.2% of 390,000 active; AID 588591; further: potency means the concentration at half of the fitted maximal effect; on the % scale 0 is the no-effect control and ±100 the full control effect
# Target sequence (Q9Y253 whole entry, looked up): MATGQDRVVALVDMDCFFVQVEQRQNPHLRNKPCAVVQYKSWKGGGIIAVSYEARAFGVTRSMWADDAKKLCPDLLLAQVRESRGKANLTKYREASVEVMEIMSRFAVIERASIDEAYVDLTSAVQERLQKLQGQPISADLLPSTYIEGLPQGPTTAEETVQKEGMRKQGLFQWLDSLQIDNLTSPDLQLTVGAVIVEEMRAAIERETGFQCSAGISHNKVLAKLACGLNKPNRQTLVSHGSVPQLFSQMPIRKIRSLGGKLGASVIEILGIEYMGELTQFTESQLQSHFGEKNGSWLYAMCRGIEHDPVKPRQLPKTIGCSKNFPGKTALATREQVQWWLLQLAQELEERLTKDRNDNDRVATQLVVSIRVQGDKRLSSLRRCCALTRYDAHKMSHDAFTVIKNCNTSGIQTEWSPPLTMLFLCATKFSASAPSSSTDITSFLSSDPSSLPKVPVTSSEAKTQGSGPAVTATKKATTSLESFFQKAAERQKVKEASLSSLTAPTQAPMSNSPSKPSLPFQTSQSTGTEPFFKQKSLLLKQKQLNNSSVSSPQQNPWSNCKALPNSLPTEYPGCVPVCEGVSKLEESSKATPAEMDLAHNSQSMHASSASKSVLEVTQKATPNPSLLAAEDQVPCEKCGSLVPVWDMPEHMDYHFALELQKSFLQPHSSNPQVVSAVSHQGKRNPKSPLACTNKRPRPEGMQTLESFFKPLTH
#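 Pol eta (10 nM) was preincubated with compounds for 15 min at room temperature, after which fluorescent replication substrate (50 nM final) was added to start the reaction. Fluorescence was read kinetically at 0 and 10 min.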
# POLI inh – blocks human DNA polymerase iota activity | Q9UNA4 | Pol iota fluorescent replication assay, 10 min | Potency, µM (series often up to 115 µM), without a hit: top-dose activity, negative = inhibition, most hits filed as inhibitors | 1% of 390,000 active | AID 588590; further: potency means the concentration at half of the fitted maximal effect
#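 Pol iota at 10 nM preincubated 15 min with compounds at room temperature; reaction started with fluorescent substrate, 50 nM final. Fluorescence read kinetically at 0 and 10 min; buffer-only wells as negative control.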
# Pol beta inh – DNA polymerase beta (human) inhibition; P06746; Pol beta primer extension/strand displacement, fluorescence kinetic; Potency, µM (doses to about 114 µM), for inactives: top-dose activity change, negative = inhibition, usual class: inhibitors; 1.3% of 340,000 active; AID 485314; further: potency means the concentration at half of the fitted maximal effect; on the % scale 0 is the no-effect control and ±100 the full control effect
#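 Preincubation: enzyme (10 nM) with compound, 15 min, RT. Reaction: substrate added to 50 nM final. Reads: 0 and 10 min. Analysis: normalized, Hill fit.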
# PI5P4K alpha inh – PI5P4K alpha (human) kinase inhibition. max response, %. PI5P4Kalpha enzyme, ADP-Glo luminescence, 60 min; stronger effect = lower value. 1.2% of 330,000 active; active means max response of -50% or lower; inconclusive means between -30% and -50%; inactive means -30% or higher; further: value at the top dose of about 77 µM; on the % scale 0 is the no-effect control and ±100 the full control effect
#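 Single end-point luminescence (ADP-Glo) quantified ADP from PI5P4Kalpha turnover; ATP 5 microM final, 1 h at RT, 0.1% CHAPS and 0.28 mM EGTA in HEPES pH 7.4.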
# Pol kappa inh-1 – inhibitors of human DNA polymerase kappa; Q9UBT6; AID 588579; purified Pol kappa, fluorescent DNA synthesis assay, 10 min; 0.53% of 400,000 active; Potency, µM (titrated, usually from 107 µM), without a hit: at the highest dose activity, negative = inhibition, actives largely listed as inhibitors; further: potency means the concentration at half of the fitted maximal effect; on the % scale 0 is the no-effect control and ±100 the full control effect
#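 Inhibition of 10 nM Pol kappa is measured by a fluorescent read-out at 0 and 10 min following addition of 50 nM substrate (final), with a 15-min room-temperature compound preincubation.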
# WRN helicase inh-1 – inhibitors of human WRN helicase; WRN helicase unwinding, fluorescent forked duplex, kinetic; Potency, µM (doses to about 114 µM), for inactives: at the top dose activity change, negative = inhibition, hits mostly inhibitors; 0.46% of 360,000 active; further: potency means the concentration at half of the fitted maximal effect; on the % scale 0 is the no-effect control and ±100 the full control effect; nearly all actives have a fitted effect of over 55% in size
#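 Kinetic red-fluorescence monitoring (525/598 nm) tracks WRN helicase activity after 100 nM fluorophore-quencher forked duplex and 2 mM ATP are added to 20 nM enzyme pretreated 15 min at room temperature with compound.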
# BAZ2B confirm – confirmation of human BAZ2B bromodomain inhibitors; shares compounds with Pol kappa inh-1; AlphaScreen BAZ2B / biotin-H3K14Ac peptide displacement; Potency, µM, actives largely listed as inhibitors; 100% of 25 active; calls by dose curve
# AlphaScreen ctr – interferes with AlphaScreen signal in BAZ2B counterscreen; AlphaScreen biotin-His6 peptide bead counterscreen, signal decrease; shares compounds with Pol kappa inh-1; 25 tested, under 10 active; Potency, µM (highest dose often 57.1 µM), without a hit: at the highest dose activity change, negative = inhibition, actives largely listed as inhibitors;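 active means clear concentration-dependent signal drop in the bead assay lacking the target, so a primary-screen artifact; inconclusive means weak, partial or single-dose response; inactive means no response, so a real primary hit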
# TbPGK inh – blocks T. brucei phosphoglycerate kinase. shares compounds with Pol kappa inh-1. TbPGK coupled GAPDH assay, Kinase-Glo luminescence. Potency, µM (titrated, usually from 57.5 µM), inactives show top-dose activity change, negative = inhibition, hits mostly inhibitors. 79% of 500 active; further: potency means the concentration at half of the fitted maximal effect; on the % scale 0 is the no-effect control and ±100 the full control effect; nearly all actives have a fitted effect of over 65% in size
# Pol iota confirm – Human Pol iota inhibitor confirmatory assay. shares compounds with Pol kappa inh-1. Pol iota primer extension, TAMRA/BHQ fluorescence. Potency, µM, hits mostly inhibitors. 77% of 1,500 active. AID 720496; further: potency means the concentration at half of the fitted maximal effect
# Pol kappa inh-2 – confirmation of human DNA polymerase kappa inhibitors | shares compounds with Pol eta inh-1 | purified Pol-kappa, fluorescent strand-displacement substrate | Potency, µM, hits mostly inhibitors | 76% of 920 active | AID 720501; further: potency means the concentration at half of the fitted maximal effect
# Pol eta inh-2 – confirmation of human DNA polymerase eta inhibitors. shares compounds with Pol eta inh-1. Pol eta primer extension, TAMRA/BHQ fluorescence, 10 min. Potency, µM, hits mostly inhibitors. 64% of 2,600 active. AID 720502; further: potency means the concentration at half of the fitted maximal effect
# WRN helicase inh-2 – confirmation of human WRN helicase inhibitors | shares compounds with WRN helicase inh-1 | WRN helicase DNA unwinding, fluorescence kinetic | Potency, µM (highest dose often 57.1 µM), for the others: at the highest dose activity, negative = inhibition, actives largely listed as inhibitors | 63% of 610 active | AID 720497; further: potency means the concentration at half of the fitted maximal effect; nearly all actives have a fitted effect of over 65% in size
# TO displacement – counter-screen for WRN helicase inhibitors: DNA binding; shares compounds with WRN helicase inh-1; thiazole orange DNA binding displacement, fluorescence; Potency, µM (highest dose often 57.1 µM), without a hit: top-dose activity change, negative = inhibition, usual class: inhibitors; 10% of 610 active;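 further: drop in dye fluorescence marks compound binding to DNA; potency means the concentration at half of the fitted maximal effect; on the % scale 0 is the no-effect control and ±100 the full control effect; nearly all actives have a fitted effect of over 60% in size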
# BLM counter – blocks human BLM helicase in WRN counterscreen; shares compounds with WRN helicase inh-1; Recombinant BLM helicase DNA unwinding, red fluorescence; Potency, µM (series often up to 57.1 µM), for the others: at the top dose activity change, negative = inhibition, actives largely listed as inhibitors; 60% of 610 active; AID 720503; further: potency means the concentration at half of the fitted maximal effect; nearly all actives have a fitted effect of over 60% in size
# ADP-Glo interf – counter-screen for PI5P4K inhibitors: ADP-Glo detection interference, no enzyme; ADP-Glo detection counter-screen, luciferase luminescence, no enzyme; Potency, µM (doses to about 76.9 µM), inactives show at the top dose activity change, negative = inhibition, hits mostly inhibitors; 1,100 tested, under 10 active; shares compounds with PI5P4K alpha inh
# * = called active by the depositor; ? = inconclusive; · = no result shown; [ ] = another dose, or the depositor's remark. Unless noted, the call rests on the fitted dose curve; in most records, active means well fitted curve in the direction sought with a large enough effect; inconclusive means small, poorly fitted or top-dose-only effect, or another doubt; inactive means no such curve, though single readings can be large; an effect the other way counts as inactive or inconclusive.
SMILES,Pol eta inh-1,POLI inh,Pol beta inh,PI5P4K alpha inh,Pol kappa inh-1,WRN helicase inh-1,Pol eta inh-2,others
Nc1nc(NCc2ccc(F)cc2)c2[nH]cnc2n1,·,56.2%,·,·,11.9%,·,·,
CC(=O)Nc1ccc(N=Cc2c(O)n(Cc3ccco3)c(=O)[nH]c2=O)cc1,?,44.7µM*,25.1µM*,?,?,?,75.7*,Pol iota confirm=59.7*;Pol kappa inh-2=?
Oc1ccc2c(c1)[C@@]13CCCCC1[C@@H](C2)N(CC1CCC1)CC3 (stereo not given in full),·,·,·,·,7.6%[60.1 µM],·,·,
COc1ccc(CN2C(=O)NC(=O)/C(=C/c3ccc([N+](=O)[O-])s3)C2=O)cc1,14.1µM*,?,22.4µM*,-74.6*,22.4µM*,39.8µM*,5.36*,Pol iota confirm=23.8*
CC(C)NC(=O)C(C)N1CCN(S(=O)(=O)c2ccc3ccccc3c2)CC1 (stereo not given),10.8%,38.8%,2.9%,-6.3,1.9%,-16.9%,·,
O=c1cc(OCc2ccccc2)cc[nH]1,-19.2%,52.5%,·,-7.0,3.7%,4.2%,·,BAZ2B confirm=2.24*;AlphaScreen ctr=10µM*
CCOC(=O)C1=C(C)N=c2s/c(=C\c3ccc(OCC(=O)O)cc3)c(=O)n2C1c1ccc(Cl)cc1 (stereo not given),?,?,22.4µM*,0.4,50.1µM*,?,·,BAZ2B confirm=14.1*;AlphaScreen ctr=-19.4%;TbPGK inh=4.61µM*;Pol iota confirm=21.2*
O=C1Nc2ccccc2/C1=C/c1nc2ccccc2c(=O)n1-c1ccc(O)cc1,?,17.8µM*,?,-20.8,?,?,?,
CCCCC(C)C(OC(=O)CC(CC(=O)O)C(=O)O)C(CC(C)CC(O)CCCCC(O)CC(O)C(C)N)OC(=O)CC(CC(=O)O)C(=O)O (stereo not given),?,19.4%,?,-1.2,79.4µM*,-0.9%[57.1 µM],75.7*,
CCOC(=O)c1ccc(N2C(=O)c3n[nH]c(-c4cccs4)c3C2c2ccc(OC)cc2OC)cc1 (stereo not given),-15.5%,40.9%,2.0%,·,-14.5%,·,·,
Cc1ccc(N2C(=O)NC(=O)/C(=C\c3cc(C)n(-c4cc(C(=O)O)cc(C(=O)O)c4)c3C)C2=O)cc1,7.94µM*,8.91µM*,-28.3%,-52.2*,?,?,37.9*,TbPGK inh=?;Pol kappa inh-2=16.8*
COc1ccc(-n2c(/C=C3\C(=O)Nc4ccccc43)nc3ccccc3c2=O)cc1,-11.8%,?,15.0%,1.9,-8.0%,3.8%,·,
COc1ccc(OC)c(NC(=O)COC(=O)c2cc3c(s2)CCC3)c1,10µM*,3.55µM*,7.94µM*,-83.0*,12.6µM*,23.8µM*,15.1*,BAZ2B confirm=22.4*;AlphaScreen ctr=?;TbPGK inh=4.61µM*;Pol iota confirm=9.47*;WRN helicase inh-2=17.1µM*;TO displacement=?;BLM counter=3.04µM*;ADP-Glo interf=-1.0%
O=C(Nc1ccc2nc(SCC(=O)N3CCCc4ccccc43)sc2c1)c1cccc(F)c1,-1.3%,-4.2%,?,·,-24.0%,·,·,
COCCN1C(=O)NC(=O)/C(=C\c2ccc(F)cc2)C1=O,-15.7%,0.1%,?,-24.0,3.8%,8.3%,·,
CCOP(=S)(OCC)SCn1c(=O)oc2cc(Cl)ccc21,·,·,·,·,-4.2%[60.1 µM],·,·,
COc1ccc(C(c2nnnn2-c2ccc3c(c2)OCCO3)N2CCC(n3c(=O)[nH]c4ccccc43)CC2)cc1 (stereo not given),·,·,·,-2.6,·,-5.2%,·,ADP-Glo interf=4.2%
CCN(CC(=O)Nc1c(F)cccc1F)C(=O)/C=C/c1ccc2ccccc2n1,1.12µM*,4.47µM*,·,-99.7*,8.91µM*,22.4µM*,19*,BAZ2B confirm=14.1*;AlphaScreen ctr=?;Pol iota confirm=9.47*;WRN helicase inh-2=19.2µM*;TO displacement=?;BLM counter=3.83µM*
CN(N=Cc1ccc([N+](=O)[O-])cc1)c1ccccn1,5.3%,·,·,29.8,·,63.7%,·,
O=C1NC(=S)NC(=O)C1=Cc1cccn1-c1ccc(O)cc1,3.55µM*,2.24µM*,25.1µM*,-83.7*,17.8µM*,44.7µM*,6.01*,TbPGK inh=16.3µM*;Pol iota confirm=7.52*
CC(C)c1ccc(N2C(=O)NC(=O)/C(=C/C=C/c3ccco3)C2=O)cc1,11.2µM*,12.6µM*,31.6µM*,-66.3*,39.8µM*,50.1µM*,30.1*,Pol iota confirm=75.2*
O=C1NC(=O)N(Cc2ccc(F)cc2)C(=O)/C1=C\c1ccc(N2CCCC2)cc1,31.6µM*,14.1µM*,35.5µM*,-58.9*,?,?,60.1*,Pol iota confirm=67*
CCCCC/C=C\C/C=C\CCCCCCCC(=O)NCCO,·,·,·,·,6.0%[19.4 µM],·,·,
CN(C)[C@@H]1C(=O)C(C(N)=O)=C(O)[C@@]2(O)C(=O)C3=C(O)c4c(O)cccc4[C@@](C)(O)[C@H]3[C@H](O)[C@@H]12,3.98µM*,?,2.82µM*,-84.9*,2.82µM*,20µM*,26.9*,Pol iota confirm=9.47*;Pol kappa inh-2=8.44*;WRN helicase inh-2=17.1µM*;TO displacement=?;BLM counter=13.6µM*
